MsrA inh = inhibitors of bovine MsrA | purified bovine MsrA, absorbance read-out | inhibition, % at 15.5 µM | 360,000 tested, 0.75% active | AID 651718; in the data active = inhibition above about 4.5%;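 also: 0% = vehicle wells with enzyme and 100% = reference inhibitor wells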
SMARCA2 activ = activators of SMARCA2 function. activation, % at 9.1 µM. AID 652017. MG213 cells, MMTV-luciferase reporter, dexamethasone, overnight. 370,000 tested, 1% active; in the data active = activation above about 7.8%;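 also: 0% = vehicle wells and 100% = reference activator wells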
KLK7 zymogen act = proKLK7 (human) activation, primary screen; 370,000 tested, 0.9% active; purified proKLK7, EDANS-DABCYL substrate fluorescence; 100% is mature enzyme control, 0% vehicle; AID 652039; activation, % at 7 µM; P49862;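 active = activation above the mean of all tested compounds plus 3 SD, computed per campaign excluding outliers beyond control limits, cut at about 13% in these data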
Target sequence (P49862 whole entry, looked up): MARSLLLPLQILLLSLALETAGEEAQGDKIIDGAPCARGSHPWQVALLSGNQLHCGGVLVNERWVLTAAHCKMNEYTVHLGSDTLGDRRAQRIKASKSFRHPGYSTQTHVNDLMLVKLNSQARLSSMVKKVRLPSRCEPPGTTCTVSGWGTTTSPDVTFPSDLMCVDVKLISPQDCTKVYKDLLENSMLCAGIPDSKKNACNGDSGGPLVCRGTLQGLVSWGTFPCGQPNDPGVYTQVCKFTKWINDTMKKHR
bovine MsrA act = bovine methionine sulfoxide reductase A activation; 360,000 tested, 0.3% active; purified bovine MsrA, absorbance read-out; AID 602163; activation, % at 10.6 µM; in the data active = activation above about 7.5%;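 also: 0% = vehicle and 100% = reference activator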
SMARCA2 act conf = confirmation of SMARCA2 (BRM) function activators; activation, % at 9.1 µM; 3,500 tested, 30% active; MG213 cells, MMTV-luciferase with dexamethasone, luminescence, overnight; MG213 cells expressing E1A, Rb sequestered; DMSO wells 0%, reference activator 100%; shares compounds with SMARCA2 activ;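 active = activation above its plate's cutoff, the mean activation of tested wells plus 3 SD, cut at about 7.9% in these data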
GAL4-VP16 Luc = GAL4-VP16 reporter activation counter-screen. shares compounds with SMARCA2 activ. HEK293 GAL4-VP16 pG5luc reporter, luciferase luminescence; scaled: DMSO wells 0%, SAHA wells 100%. activation, % at 9.1 µM. 3,500 tested, 41% active. AID 686939;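 active = activation above the solvent-only control well mean plus 3 SD, averaged across control plates, cut at about 5.2% in these data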
Numbers without * were called inactive; . = not tested or not shown. In the library only some 2.8% were active in any assay of this set; here they are far more common.

SMILES	MsrA inh	SMARCA2 activ	KLK7 zymogen act	bovine MsrA act	SMARCA2 act conf	GAL4-VP16 Luc
S=C1c2ccccc2CN1c1ccccc1	0	10*	0	-2	4	3
O=C(COc1ccccc1/C=C\c1[nH]c(=O)[nH]c(=O)c1[N+](=O)[O-])Nc1ccccc1	3	11*	0	-10	13*	2
COc1ccc(CNC(=O)c2ccccc2SC)cc1	-1	0	0	-4	.	.
O=C(CN(c1cccc([N+](=O)[O-])c1)S(=O)(=O)c1ccccc1)NCc1ccccc1	0	-1	0	-3	.	.
CN(C)CCCNCCCNC(=O)c1ccccn1	-1	0	0	0	.	.
Cc1ccc2nc(/C(C#N)=C\c3ccc(N4CCOCC4)o3)[nH]c2c1	2	0	-7	-4	.	.
Cc1ccc(/C(C#N)=C\c2ccc(N3CCOCC3)o2)cc1	2	9.1*	0	-7	14*	21*
O=C(Nc1ccc(Oc2ccccc2)cc1)C1CCCN1S(=O)(=O)c1cccc2cccnc12 (stereo not given)	.	-6	1	.	.	.
COc1cc(CC(=O)Nc2sc3c(c2C(N)=O)CCCC3)cc(OC)c1OC	2	-2	0	-2	.	.
COc1ccc(C(=O)N2CCC(Oc3cccnc3)CC2)c(OC)c1	.	-1	1	.	.	.
N#C/C(=C/c1ccc(N2CCOCC2)o1)C(=O)Nc1ccccc1	1	8.8*	1	-6	7	11*
COc1cc(OC)cc(-c2nc3ccccc3s2)c1	-1	8.2*	-1	0	11*	5
CCCCCc1ccc(-c2n[nH]c(=O)c3ccccc23)cc1	.	-2	0	.	.	.
O=C(N/N=C\c1cccc(Cl)c1)c1n[nH]c2c1CCCC2	0	5	0	-10	.	.
CNc1nnc(-c2cc3cc(Cl)ccc3oc2=O)s1	-1	9.7*	-10	-4	10*	11*
CC(C(=O)NC1CCCCC1)N1C(=O)C2C3C=CC(C3)C2C1=O (stereo not given)	-1	1	0	-5	.	.
CN(Cc1ccc(F)cc1)C(=O)c1cccc2c1C(=O)N(Cc1cccnc1)C2	.	-5	0	.	.	.
COC(=O)c1ccc(/C=C2\CCn3c2nc2cc(C(=O)O)ccc2c3=O)cc1	.	.	.	-2	.	.
COc1ccc(CC(=O)Nc2c3c(nn2-c2ccccc2C)CS(=O)C3)cc1 (stereo not given)	0	8.7*	0	-2	-2	0
Cc1cc(/C=N/NC(=O)c2ccsc2)c(C)n1-c1cnccn1	2	8.0*	0	-11	4	3
COCCN(CC(=O)Nc1cccc(C)c1C)C(=O)c1ccc2ccccc2n1	0	9.0*	0	-2	6	2
Cc1[nH]c2ccc(C(=O)N3CCCCC3)cc2c1C	0	11*	-1	-3	5	9.4*
O=C(CNS(=O)(=O)c1ccccc1)OCC(=O)c1ccc(OC(=O)c2ccccc2)cc1	-1	8.7*	0	-2	18*	2
COC(=O)[C@]12C[C@H](CC(=O)NCc3ccccc3)C(=O)N(CCC3=CCCCC3)C1=C[C@H](C1CCCC1)O[C@@H]2C	.	5	1	.	.	.
Cc1ccc(NC(=O)CCS(=O)(=O)c2ccccc2)c(C)c1	.	-5	0	.	.	.
SMILES	MsrA inh	SMARCA2 activ	KLK7 zymogen act	bovine MsrA act	SMARCA2 act conf	GAL4-VP16 Luc
CN(C)S(=O)(=O)c1ccc(NC(=O)c2ccccn2)cc1	-1	4	0	-1	.	.
O=C1NC[C@@H](CCCCN2C[C@H](Cc3ccc(O)cc3)N(Cc3ccccc3)C(=O)C2=O)N(CCc2ccc(O)cc2)C1=O	0	-1	0	-3	.	.
O=C(Cn1cncn1)N/N=C/c1cccc(Cl)c1	0	8.3*	0	-4	1	-1
CCN(CC)CCn1c2ccccc2c2nc3ccc([N+](=O)[O-])cc3cc21	1	10*	-2	-1	99*	5
Cc1ccc(N2Cc3ccccc3C2=S)cc1	0	13*	0	-2	12*	11*
COc1ccc(-n2c(SCC(=O)Nc3ccc(Oc4ccccc4)cc3)nnc2-c2cccnc2)cc1	.	-5	1	.	.	.
COc1ccc(-c2cc(C(=O)c3c(N)n(C)c(=O)n(C)c3=O)c3ccccc3n2)cc1	2	8.2*	2	-2	8.8*	7.3*
CCOc1ccc(C(CC(=O)O)NC(=O)c2ccco2)cc1OC (stereo not given)	1	-1	-1	2	.	.
O=C(Nc1ccc2cn[nH]c2c1)c1c(Cl)cccc1Cl	0	0	0	-6	.	.
Cc1cc(C)nc(Sc2nc(Cl)nc(N(c3ccccc3)c3ccccc3)n2)n1	1	8.3*	0	-1	9.2*	1
O=C(CN(c1cccc([N+](=O)[O-])c1)S(=O)(=O)c1ccccc1)N(Cc1ccccc1)Cc1ccccc1	-1	9.9*	0	-2	-3	-1
N#Cc1ccc(OCC(=O)NCC2(N3CCCCC3)CCCCC2)cc1	0	6	0	-2	.	.
CCCCCn1nnnc1C1c2ccccc2OCC(=O)N1Cc1ccco1 (stereo not given)	.	10*	0	.	0	0
Cc1ccccc1-n1nc2c(c1NC(=O)COc1ccc(Cl)cc1)CS(=O)C2 (stereo not given)	-1	-2	0	-1	.	.
O=C(N/N=C/c1ccc(Cl)cc1Cl)c1n[nH]c2c1CCCC2	1	9.5*	-1	1	6	8.0*
Cn1c2ccccc2c2cc([N+](=O)[O-])ccc21	-1	-3	-2	-4	.	.
CCCCNC(=O)N1CCCC1C(=O)Nc1cccc(OC)c1 (stereo not given)	.	0	0	.	.	.
O=C(c1cc(-c2ccc(Cl)cc2)on1)N1CCCCCC1	-1	10*	0	1	8.1*	9.2*
CCC(=O)Nc1ccc(NC(=O)CSc2nnnn2-c2cccnc2)cc1C	0	9.7*	0	2	-2	1
COC(=O)C[C@@H]1CC[C@H]2[C@@H](COc3ccc(NC(=O)Nc4cccc(F)c4)cc3C(=O)N2C)O1	.	-2	0	.	.	.
NC(=O)c1ccc2nc(-c3ccccc3)c(-c3ccccc3)nc2c1	0	1	-1	-6	.	.
COc1cc(OC)cc(N2CCN(S(=O)(=O)c3ccc(-n4cnnn4)cc3)CC2)c1	1	9.6*	0	-1	1	2

Source: PubChem (The Scripps Research Institute Molecular Screening Center)
